# Source: PubChem (National Center for Advancing Translational Sciences (NCATS))
# Shown are actives, neighbours in structure and some others; about 10% of the full set was active somewhere.
# BAZ2B inh = qHTS Assay for Inhibitors of BAZ2B. Bromodomain adjacent to zinc finger domain protein 2B (Homo sapiens), Q9UIF8. AlphaScreen BAZ2B-H3K14Ac peptide displacement. Potency, µM (doses to about 114 µM), without a hit: at the highest dose activity change, negative = inhibition, actives largely listed as inhibitors. actives 4.4% (n = 360,000); also: % is scaled to controls: 0 for no effect and ±100 for the full control effect; nearly all actives have a fitted effect of over 60% in size
#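 In this displacement format the biotinylated H3(5-23) peptide acetylated at Lys14 serves as ligand at 50 nM, with BAZ2B at 50 nM in PBS pH 7.4 containing 0.01% Tween-20. Donor and acceptor beads are 10 ug/mL final.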
# JMJD2A Tudor inh = qHTS Assay for Inhibitors of JMJD2A-Tudor Domain; Potency, µM (series often up to 114 µM), for inactives: at the highest dose activity change, negative = inhibition, actives largely listed as inhibitors; AlphaScreen JMJD2A-Tudor / H3K4me3 peptide binding; Lysine-specific demethylase 4A (Homo sapiens), O75164; actives 4.4% (n = 390,000); also: % is scaled to controls: 0 for no effect and ±100 for the full control effect; nearly all actives have a fitted effect of over 50% in size
# GLS inh = qHTS for Inhibitors of Glutaminase (GLS); GLS enzymatic activity, qHTS titration; actives 0.21% (n = 410,000); Glutaminase kidney isoform, mitochondrial (Homo sapiens), O94925; AID 624170, 2012; Potency, µM (top dose mostly 45.5 µM), inactives show top-dose activity change, negative = inhibition, most hits filed as inhibitors; also: % is scaled to controls: 0 for no effect and ±100 for the full control effect
#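 Two-point fluorescence kinetic (t0, 30 min RT) for hKGA; glutamate detected via glutamate oxidase–HRP–Amplex Red. Substrate: 1 mM L-glutamine solution; buffer 45 mM KH2PO4, pH 8.2.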
# G9a block = qHTS Assay for Inhibitors of Histone Lysine Methyltransferase G9a. Potency, µM (titrated, usually from 102 µM), for inactives: at the top dose activity, negative = inhibition, actives largely listed as inhibitors. G9a H3K9 monomethylation, AlphaScreen, 2 h. Histone-lysine N-methyltransferase EHMT2 (Homo sapiens), Q96KQ7. actives 8.8% (n = 350,000). AID 504332, 2011; also: % is scaled to controls: 0 for no effect and ±100 for the full control effect; nearly all actives have a fitted effect of over 75% in size
#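 Compounds were preincubated with 20 nM G9a for 15 min, after which biotinylated H3K9 peptide (500 nM) and SAM (20 uM) started a 2 h room-temperature reaction. Monomethylated product was quantified by antibody-based AlphaScreen chemiluminescence.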
# HP1b binding inh = HTS for Inhibitors of HP1-beta Chromodomain Interactions with Methylated Histone Tails | Chromobox protein homolog 1 (Homo sapiens), P83916 | AlphaScreen HP1-beta / biotin-H3K9me3 peptide binding | Potency, µM (series often up to 114 µM), for the others: at the top dose activity change, negative = inhibition, most hits filed as inhibitors | actives 0.56% (n = 390,000); also: nearly all actives have a fitted effect of over 70% in size
#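 Compound inhibition of the preformed complex between 50 nM HP1-beta and 50 nM biotinylated H3K9me3 peptide was read by AlphaScreen. Buffer was PBS pH 7.4 with 0.01% Tween-20. Incubations ran 30 min at room temperature, with 10 ug/mL donor/acceptor beads.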
# Active calls of the source: *; ? = inconclusive; / = not tested or not shown; [ ] = remark or other dose. Calls follow the shape of the dose curve; as a rule, active = well fitted curve in the direction sought with a large enough effect; inconclusive = small, poorly fitted or top-dose-only effect, or another doubt; inactive = no such curve, though single readings can be large; an effect the other way counts as inactive or inconclusive. Potency is read from the fitted curve at half-maximal effect.
SMILES,BAZ2B inh,JMJD2A Tudor inh,GLS inh,G9a block,HP1b binding inh
CCOC(=O)c1c(NC(=O)Nc2ccc(F)cc2)sc(C(=O)N(C)C)c1C,1.5%,-10.6%,7.4%,-7.6%[59 µM],15.4%
COc1ccc(OC)c(/C=N/NC(=O)c2cc[n+](CC(=O)c3ccccc3)cc2)c1,-10.0%,-24.3%,0.9%,79.4µM*,31.0%
CCOC(=O)C(=NC1CCCCC1)NNc1cccc(C(F)(F)F)c1,-27.0%,-35.6%,22.2%,50.1µM*,2.9%
COc1ccc(CN2CCCC(CO)(Cc3ccc(F)cc3)C2)cc1C (centres undefined),-0.7%,-13.0%,14.4%,-1.4%,18.8%
Cc1oc2ncn(CC(C)C)c(=O)c2c1C(=O)NCc1cccc(Cl)c1,11.2%[57.1 µM],12.6%,2.8%,-0.6%[59 µM],35.7%
COc1ccc(NC(=O)CSc2nnc(-c3ccc(OC)cc3)s2)cc1,0.2%,-22.3%,-1.7%,-6.6%[59 µM],13.4%[57 µM]
N#Cc1ccc(OCc2c(-c3ccccc3)nnn2CC(=O)O)cc1,/,/,1.8%,/,/
Cc1cccc(/C=N/n2c(-c3ccncc3)n[nH]c2=S)c1,-8.3%,2.82µM*,?,1µM*,-37.1%
Cc1ccc(Cl)c(OCCN2CCc3ccccc3C2)c1,5.2%,0.7%,15.0%,/,42.6%
O=C(Nc1cc(C(F)(F)F)cc(C(F)(F)F)c1)[C@H]1O[C@@H](n2ccc(=O)[nH]c2=O)[C@H](O)[C@@H]1O,/,/,9.5%,/,/
CCOc1ccc(NC(=O)COC(=O)c2cc(=O)c3ccccc3o2)cc1,10.3%,-5.2%,-11.9%,20µM*,47.7%
OCCN(CCO)c1ncnc2c1sc1nc(N3CCOCC3)c3c(c12)CCCC3,-12.2%,-24.1%,1.7%,-50.8%,-8.7%
COc1ccc2c(c1)c(C(=O)CN1CCN(Cc3ccccc3)CC1)c(C)n2C,-4.2%,-18.6%,-2.5%,/,21.6%
CCCC(=O)Nc1nc(-c2ccc(OC)cc2)cs1,-4.9%,-11.5%,1.5%,10.6%[12.7 µM],10.6%
CN(C)c1ccc(Cc2cc3c(O)ccc(O)c3cc(Cc3ccc(N(C)C)cc3)c2=O)cc1,/,3.16µM*,-6.4%,/,?
O=C(CCC1CCCC1)N1CCC(N2CCN(c3ccccc3)CC2)CC1,31.6µM*,1.41µM*,22.5%,?,?
O=C(COc1ccc([N+](=O)[O-])cc1)N1CCC(c2nc3ccccc3s2)CC1,-29.8%,-24.8%,-4.8%,?,6.6%
COc1ccc(NC(=O)COC(=O)c2ccccc2SCC(=O)N2CCCC2)cc1,4.0%,3.9%,8.1%,39.8µM*,28.9%
NS(=O)(=O)c1ccc(NC(=S)N2CCN(c3cccc(Cl)c3)CC2)cc1,2.0%,-1.7%,3.2%,8.91µM*,-18.8%
O=C1OC(c2ccccc2)=N/C1=C\C=C\c1ccco1,?,?,11.7%,/,-17.3%
Cc1ccnc(NC(=O)c2ccc([N+](=O)[O-])o2)c1,56.2µM*,-22.3%,?,-4.2%[12.7 µM],-0.3%
COc1ccccc1C(=O)N1CCC(N2CCN(c3ccccc3)CC2)CC1,50.1µM*,2.51µM*,6.7%,35.5µM*,?
COc1cccc(NS(=O)(=O)c2cc(-c3cnc(C4CC4)o3)ccc2C)c1,-32.4%,-32.8%,-7.5%,?,-11.4%
S=C(NCCN1CCOCC1)N1CCN(c2cccc(Cl)c2)CC1,28.2µM*,8.91µM*,-12.8%,35.5µM*,-28.6%
Cc1ccc(C2C(C#N)=C(N)Oc3n[nH]c(-c4cccs4)c32)s1 (centres undefined),?,-18.2%,-4.8%,50.1µM*,10.3%
COc1ccc(C2=NC(=O)/C(=C\c3cc(OC)c(OC)c(OC)c3)O2)cc1,6.5%,-8.1%,2.7%,17.3%[59 µM],34.0%
O=C(CCC1N=C2c3ccccc3N=C(SCc3ccccc3F)N2C1=O)NC1CCCCC1 (centres undefined),-9.1%,-0.3%,7.3%,13.0%[59 µM],20.5%
CC(C)[C@H](NC(=O)c1c(F)cccc1F)C(=O)OCC(=O)NNC(=O)c1ccccc1,/,/,5.7%,/,/
CCOc1ccc(Nc2cc(=O)oc3ccccc23)cc1,70.8µM*,-15.3%,14.7%,14.1%,18.8%
